Measurements: PubChem BioAssay (NCI)
“And” between values parts separate entries of the source, which are not always exact repeats. Identical values can stand only once. The panel holds about 79,000 compounds, 15% with a hit somewhere; the sample as a whole holds those more often. A number with no mark means an inactive call. The source made the active and inactive calls. Rule as the data show it: active = growth inhibition above about 70%; inactive = the rest.

Experiments:
[1] = NCI Yeast Anticancer Drug Screen. Data for the rad50 strain (AID 155);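 also: 0% = growth of vehicle-only cultures of the same strain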; details: S. cerevisiae rad50 strain growth inhibition; at 50.0 µM; stronger effect = higher value
Summary of the method: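 Readout: growth inhibition relative to vehicle-treated cultures. Compound exposure was carried out in a genetically defined yeast strain deficient in DNA damage repair.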

[2] = NCI Yeast Anticancer Drug Screen. Data for the mec2-1 strain (AID 157); details: S. cerevisiae mec2-1 strain, at 50.0 µM, stronger effect = higher value
Summary of the method: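 Mutant yeast (mec2-1) grown with compound; growth inhibition relative to vehicle control reported.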

[3] = NCI Yeast Anticancer Drug Screen. Data for the sgs1 mgt1 strain (AID 161);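 also: 0% = growth of cultures given vehicle only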; details: S. cerevisiae sgs1 mgt1 strain, at 50.0 µM, stronger effect = higher value
Summary of the method: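 Growth of a repair-deficient yeast mutant was monitored after compound treatment and expressed as inhibition relative to vehicle-treated cultures.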

[4] = NCI Yeast Anticancer Drug Screen. Data for the cln2 rad14 strain (AID 165);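 also: 0% = growth equal to vehicle treated cultures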; details: S. cerevisiae cln2 rad14 strain, at 50.0 µM, stronger effect = higher value
Summary of the method: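 Readout is yeast growth inhibition versus vehicle-treated controls, using a strain with cln2 and rad14 alterations exposed to compound.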

[5] = NCI Yeast Anticancer Drug Screen. Data for the bub3 strain (AID 167); details: S. cerevisiae bub3 mutant strain, at 50.0 µM, stronger effect = higher value
Summary of the method: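 Readout: yeast growth inhibition, expressed relative to vehicle-only wells. The test organism is a mutant strain from a panel with lesions in DNA repair or checkpoint genes.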

[6] = NCI Yeast Anticancer Drug Screen. Data for the mlh1 rad18 strain (AID 175); details: S. cerevisiae mlh1 rad18 strain growth inhibition; at 50.0 µM; stronger effect = higher value
Summary of the method: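 Genetically defined yeast (DNA repair-deficient) exposed to compounds; growth inhibition determined relative to vehicle.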

SMILES | growth inhibition [1] | growth inhibition [2] | growth inhibition [3] | growth inhibition [4] | growth inhibition [5] | growth inhibition [6]
NS(=O)(=O)c1ccc([As](=O)(O)c2ccccc2)cc1 | 14.2% | -9.35% | 7.85% | 15.7% | 9.5% | -7.75%
CC(=O)c1ccc(NC(O)C(Cl)(Cl)Cl)cc1 (stereo unspecified) | 5.75% | 18.9% | -0.25% | -12.2% | 18.8% | 22.4%
O=NNc1cnccn1 | -15.2% and -8.45% | -23.9% and 1.5% | -37.5% and -16.6% | -3.8% and 4.05% | -19% and -18.5% | -8.25% and -21.2%
Nc1ccc(Cl)c(C(F)(F)F)c1 | 0.85% | -16.6% | -12.1% | -18.4% | -1% | 2.6%
O=C(O)Cc1ccc([N+](=O)[O-])cc1[N+](=O)[O-] | 3.55% | -13.6% | -7.25% | -27.2% | 0.05% | -2.6%
O=P(CCl)(Oc1ccc(Cl)cc1)Oc1ccc(Cl)cc1 | 20.6% | 16.1% | 6% | -19.4% | 7.5% | -10.2%
C=CCN(CC=C)C1CCOC(OC)C1O (stereo unspecified) | -19.4% | -20.5% | -9.35% | -5.05% | -12% | -14.2%
NCCCNCCCN | 5.2% | -3.1% | -3.95% | -4.3% | 7.85% | -11.7%
N#CCCCCCl | 19.4% | 10.9% | 16.3% | 25.2% | 13.6% | 28.9%
CC(C)CCCCCc1ccc(OCCOc2ccc(C(=O)Nc3ccc(S(=O)(=O)F)cc3[N+](=O)[O-])cc2)cc1 | 42.1% | -8.75% | 26.2% | -11.7% | 0.5% | 9.85%
CCCN(CCC)C(=O)CCl | -4.55% | 5.2% | 5.85% | 3.3% | -4.55% | 9.4%
C1CC[N-]CC1.C1CC[N-]CC1.C1CC[N-]CC1.C1CC[N-]CC1.[Cl][Rh][Cl] | -12.5% | 28.6% | 8.5% | -13.9% | -58% | -18.4%
c1cc2c(c(NC3=NCCO3)c1)CCCC2 | 3.4% and 5.65% | 1.05% and -2.1% | -2.5% and 6.05% | -45.5% and 0.05% | -5.35% and 39.4% | -1.1% and -6.15%
CS/C([S-])=N/N=C(C)C.CS/C([S-])=N/N=C(C)C.[Pt+2] | 9.1% | 1.45% | 0.7% | -41.3% | -0.8% | -9.9%
N#CCCCCl | 27.1% | 15.8% | 14.9% | 26.1% | 29.8% | 30.5%
Cc1cc(Cl)ccc1NC(=O)/C(CC(=O)CC(c1ccccc1)c1c(O)c2ccccc2oc1=O)=N\O (stereo unspecified) | -14.9% | -8.4% | 3.05% | -37.6% | -29.1% | -5.8%
NC(CCP(=O)(O)O)C(=O)O (stereo unspecified) | 1.1% and -34.8% | -3.5% and -15.6% | -5.6% and -33.7% | -3.25% and 6.1% | 7.7% and -23.5% | -5.75% and -18.1%
C[C@]12Cc3sc(N)nc3C[C@@H]1CC[C@@H]1[C@@H]2CC[C@@]2(C)[C@H]1CC[C@]2(C)O | -21.5% | -18.4% | 11% | -32% | 25.6% | -4.95%

SMILES | growth inhibition [1] | growth inhibition [2] | growth inhibition [3] | growth inhibition [4] | growth inhibition [5] | growth inhibition [6]
ClCCN(CCCl)c1ccc(CCN2CCOCC2)cc1 | 46.2% | 15.9% | 19.5% | 37.4% | -0.1% | 9.3%
CCOP(=O)(OCC)C(=C(Cl)Cl)C(Cl)Cl | 82.6% (active) | 85.2% (active) | 8.75% | 37.6% | -17.1% | 49.8%
CC(C)(C1CCC(O)CC1)C1CCC(O)CC1 (stereo unspecified) | 19.5% and 13.4% | -19.5% and -13.6% | -12.2% and -21.9% | -12.6% and -17.6% | -5.75% and -21.8% | 31.4% and 16.1%
CC(C)N1CCc2cc3c(cc2C1)OCO3 | 9.8% | 11.1% | 1.3% | 1.25% | -17.5% | 23%
CCC1(C(C)C)C(=O)NC(=S)N(C)C1=O (stereo unspecified) | 29.6% | -5.45% | 2.9% | 2.85% | 0.95% | 12.8%
CCN(CCCl)c1cc(CN(C)C)cc(NC(=O)c2ccc(C(=O)Nc3ccccc3)cc2)c1 | 0.7% | -18.4% | 5% | 26.2% | 23.9% | 12.4%
CC[CH2][Sn]([CH2]CC)[CH2]CC.CC[CH2][Sn]([CH2]CC)[CH2]CC | 99.2% (active) | 99.5% (active) | 99.5% (active) | 99.5% (active) | 98.6% (active) | 99.4% (active)
CC[As](CC)SCC1OC(OC(C)=O)C(OC(C)=O)C(OC(C)=O)C1OC(C)=O (stereo unspecified) | 99.1% (active) | 98.5% (active) | 68.2% | 99.5% (active) | 65.8% | 98.9% (active)
C=CC(N)=O (tested in a mixture with another compound) | 1.15% | -7.1% | 8.2% | 0.4% | 15.8% | 2.2%
C=C1CC2CC[C@@]34CC5O[C@@H]6C(O[C@H]7CC[C@H](CC(=O)OC8C(C)C9OC%10C[C@]%11(C[C@@H]%12O[C@]%13(CC(C)[C@@H]%14O[C@H](C(O)CC(O)CO)C[C@@H]%14O%13)CC(C)[C@@H]%12O%11)OC%10CC9O[C@H]8C[C@H]8OC(CC[C@@H]1O2)C[C@@H](C)C8=C)OC7[C@@H]6O3)[C@H]5O4 (stereo partly specified) | 87.3% (active) | 91.1% (active) | 90.6% (active) | 83.7% (active) | 91.1% (active) | 69.8%
O=C1C(=O)c2ccccc2-c2ccccc21 | 36.6% and 34.6% | 31.1% and 18.2% | 32.8% and 25.5% | -6.65% and -35.9% | 25.9% and 30.6% | 5.35% and 9.6%
CC(=O)OC[C@]12C[C@H](OC(=O)CC(C)C)C(C)=C[C@H]1O[C@@H]1[C@H](O)[C@@H](O)[C@@]2(C)[C@@]12CO2 | 83.2% (active) | 83% (active) | 83.3% (active) | 87.7% (active) | 81.9% (active) | 84.8% (active)
Nc1n[nH]c(CCc2nc(N)n[nH]2)n1 | 22.8% | -12.2% | -18.1% | 7.65% | 11.6% | 4.9%
COc1cc(C(CC(C)=O)c2cc3c(cc2OC(C)=O)OCO3)cc(OC)c1OC (stereo unspecified) (tested in a mixture with another compound) | 5.1% | 8.6% | 17.2% | 2.45% | 5.15% | 23.8%
CN(C)c1ccccc1CN1CCCN(Cc2ccccc2N(C)C)C1c1ccc(N(CCCl)CCCl)cc1 | 92.4% (active) | 40.4% | 93.5% (active) | 57.4% | 15.1% | 90.8% (active)
O=NNc1ccc(Cl)cn1 | -11.5% | 3.75% | 3.1% | -1.45% | -18.3% | 3.3%
CC(=O)OC1CCC2(C)C3CCC4(C)C(c5ccc(=O)oc5)CC5OC54C3CCC2(O)C1 (stereo unspecified) | 40% | 2.75% | 19.6% | -1.8% | -2.2% | 2.3%
O=[As](O)(c1cccc(Cl)c1)C1CCCCC1O (stereo unspecified) | 1.05% | -0.35% | 5.3% | -1.95% | 25.2% | 34.4%
